Several values for one entry are separate records, joined by “and”; a condition that tells them apart may be missing. Equal values may be shown once. Inconclusive results are not listed. A call without a number means that no potency is given here. Some structures have more than one record in an assay (separate samples or runs), and their calls can disagree. Activity calls are given as the source filed them. Unless noted, calls follow the shape of the full dose curve.
Tests used:
[1] = Nuclear factor erythroid 2-related factor 2/antioxidant responsive element (Nrf2/ARE) small molecule agonists: qHTS cell viability counter screen in human keratinocytes (AID 1919968; active = well fitted curve in the direction sought with a large enough effect in the repeat runs; an effect the other way counts as inactive or inconclusive; also: nearly all actives have a fitted effect of over 55% in size; also: potency is read from the fitted curve at half-maximal effect)
In short: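 Cells of the KeratinoSens line were plated at 1,500 per well and left for 5 h before compound transfer from DMSO stocks. After a 23 h incubation (37 C, 5% CO2), CellTiter-Fluor was added. Signal was taken as fluorescence intensity 1 h later.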

[2] = Nuclear factor erythroid 2-related factor 2/antioxidant responsive element (Nrf2/ARE) small molecule agonists: luciferase reporter gene qHTS assay in human keratinocytes (AID 1919969); also: nearly all actives have a fitted effect of over 35% in size; also: potency is read from the fitted curve at half-maximal effect
[3] = target: Gonadotropin-releasing hormone receptor (Homo sapiens) (UniProt P30968); experiment: Human gonadotropin-releasing hormone receptor (GnRHR) small molecule agonists, calcium flux assay in GnRHR-HEK293 cells (AID 1920063); also: nearly all actives have a fitted effect of over 35% in size
In short: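 Compounds dissolved in DMSO are pin-transferred onto dye-loaded GnRHR-HEK293 cells, which were seeded 18 h before at 37 C/5% CO2. Calcium signal is read as fluorescence intensity at 1 s intervals for 3 min.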

[4] = target: KiSS-1 receptor (Homo sapiens) (UniProt Q969F8); experiment: Human kisspeptin (KISS1R) small molecule agonists, calcium flux assay in KISS1R-HEK293 cells (AID 1920064; active = well fitted curve in the direction sought with a large enough effect in the repeat runs; an effect the other way counts as inactive or inconclusive)
In short: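 Cell line: HEK293, stable human KISS1R. Dye loading 1 h at 37 C after 18 h culture. Read: kinetic fluorescence, 480/540 nm, 3 min at 1 s intervals.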

[5] = G protein-coupled receptor (GPCR) small molecule agonists, calcium flux assay: HEK293 wild type cell line counter screen (AID 1920065)
In short: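 Tox21 10K compounds, 15 concentrations each in triplicate, pin-transferred in DMSO onto dye-loaded cells; kinetic read at 480/540 nm for 3 min, 1 s intervals.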

[6] = p53 small molecule agonists, cell-based qHTS assay with human liver microsomes (AID 1963577); also: potency is read from the fitted curve at half-maximal effect
In short: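 p53RE-bla reporter cells were pre-incubated 5 h at 37 C, then treated with compounds plus human liver microsomes (0.5 mg/mL final) and NADPH (0.5 mg/mL final) for 16 h at 37 C. Beta-lactamase activity was read by LiveBLAzer fluorescence after 2 h at room temperature.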

[7] = p53 small molecule agonists, cell-based qHTS assay with human liver microsomes: qHTS cell viability counter screen (AID 1963579); also: nearly all actives have a fitted effect of over 45% in size; also: potency is read from the fitted curve at half-maximal effect
In short: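 p53RE-bla cells (4,000/well) were pre-incubated 5 h at 37 C, then given compounds in DMSO plus human liver microsomes (0.5 mg/mL final) and NADPH (0.5 mg/mL final) for 16 h at 37 C. Viability was read by CellTiter-Glo luminescence.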

[8] = p53 small molecule agonists, cell-based qHTS assay with rat liver microsomes: qHTS cell viability counter screen (AID 1963580); also: nearly all actives have a fitted effect of over 45% in size; also: potency is read from the fitted curve at half-maximal effect
In short: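 Rat liver microsome (0.5 mg/mL final) and NADPH (0.5 mg/mL final) co-incubation with compounds for 16 h at 37 C on HCT-116 p53RE-bla cells; cytotoxicity taken from intracellular ATP luminescence.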

[9] = p53 small molecule agonists, cell-based qHTS assay: qHTS cell viability counter screen (AID 1963581); also: nearly all actives have a fitted effect of over 45% in size; also: potency is read from the fitted curve at half-maximal effect
In short: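 ATP content measured by luminescence in HCT-116 p53RE-bla cells treated 16 h at 37 C, same wells as the reporter screen.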

[10] = p53 small molecule agonists, cell-based qHTS assay (AID 1963582; active = well fitted activation curve with a large enough effect in the signal ratio in the repeat runs, not every such curve was filed as active; the % refers to the signal ratio)
In short: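 16 h compound exposure (37 C) of p53 response element–bla cells, preceded by 5 h recovery at 37 C/5% CO2; read-out via LiveBLAzer B/G FRET substrate, 2 h RT, fluorescence intensity.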

[11] = target: 5-hydroxytryptamine receptor 2A (Homo sapiens) (UniProt P28223); experiment: 5-hydroxytryptamine receptor 2A (HTR2A) small molecule antagonists, cell-based qHTS assay (AID 1963586); also: nearly all actives have a fitted effect of over 45% in size
In short: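 CHO cells stably expressing human HTR2A were plated for 18 h at 37 C, then loaded with calcium dye for 1 h. Compounds were preincubated 5 min at room temperature before DOI (4 nM solution) was added. Kinetic fluorescence was read for 3 min.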

[12] = target: 5-hydroxytryptamine receptor 2A (Homo sapiens) (UniProt P28223); experiment: 5-hydroxytryptamine receptor 2A (HTR2A) small molecule agonists, cell-based qHTS assay (AID 1963587); also: nearly all actives have a fitted effect of over 30% in size; also: potency is read from the fitted curve at half-maximal effect
In short: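 Kinetic calcium-flux fluorescence (2 min, 1 sec intervals) after compound addition in agonist mode. HTR2A-CHO cells were cultured 18 h, then dye-loaded 1 h at 37 C.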

[13] = target: Muscarinic acetylcholine receptor M1 (Homo sapiens) (UniProt P11229); experiment: Cholinergic receptor muscarinic 1 (CHRM1) small molecule antagonists, cell-based qHTS assay (AID 1963588); also: nearly all actives have a fitted effect of over 40% in size
In short: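 Compounds were tested at 15 concentrations in three independent runs. Dye-loaded CHRM1-CHO cells were exposed 5 min at room temperature before stimulation by acetylcholine added at 50nM. Intracellular calcium was read kinetically on FDSS for 3 min.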

[14] = target: Muscarinic acetylcholine receptor M1 (Homo sapiens) (UniProt P11229); experiment: Cholinergic receptor muscarinic 1 (CHRM1) small molecule agonists, cell-based qHTS assay (AID 1963589); also: nearly all actives have a fitted effect of over 35% in size
In short: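 Homogeneous fluorescence calcium flux, agonist mode. Human M1-expressing CHO cells; compound dosed at 15 concentrations, three independent runs; signal sampled every 1 sec.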

[15] = cAMP Responsive Elements (CRE) small molecule agonists, cell-based qHTS assay (AID 1963590)
In short: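 HEK 293T cells stably bearing CRE-bla were plated at 2,000 cells per well and rested 18 h. Compounds, positive controls or DMSO were added for 3 h at 37 C. LiveBLAzer B/G substrate was then loaded for 2 h at room temperature.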

[16] = cAMP Responsive Elements (CRE) small molecule antagonists, cell-based qHTS assay (AID 1963591; active = well fitted inhibition curve with a large enough effect in the signal ratio in the repeat runs, not every such curve was filed as active; the % refers to the signal ratio)
In short: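 First, CRE-bla HEK293T cells settled 18 h at 37 C. Next, compound and 0.25 uM final NKH477 were applied for 3 h. Last, LiveBLAzer B/G substrate was loaded for 2 h at room temperature.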

[17] = target: Beta-2 adrenergic receptor (Homo sapiens) (UniProt P07550); experiment: Adrenergic beta2 receptor (ADRB2) small molecule antagonists, cell-based qHTS assay (AID 1963592); also: series mostly up to about 92 µM; nearly all actives have a fitted effect of over 50% in size
In short: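 Assay format: CHO-ADRB2 cells, 18-20hr seeding at 37C/5% CO2, then compound plus 1nM isoproterenol agonist mix for 0.5hr RT. Homogeneous time-resolved fluorescence cAMP detection after 1hr, expressed as 665/615 nm ratio.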

[18] = target: D(2) dopamine receptor (Homo sapiens) (UniProt P14416); experiment: Dopamine D2 receptor (DRD2) small molecule agonists, cell-based qHTS assay (AID 1963594); also: nearly all actives have a fitted effect of over 35% in size
In short: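 cAMP accumulation in DRD2-HEK293 cells measured by HTRF after 1 h detection; compounds added 10 min before NKH477 (200nM […]) forskolin-analogue stimulation, 30 min at room temperature, with Ro20-1724 present at 0.1 mM final.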

[19] = target: D(2) dopamine receptor (Homo sapiens) (UniProt P14416); experiment: Dopamine D2 receptor (DRD2) small molecule antagonists, cell-based qHTS assay (AID 1963595; active = well fitted inhibition curve with a large enough effect in the signal ratio in the repeat runs, with a control signal flat; the % refers to the signal ratio; also: potency is read from the fitted curve at half-maximal effect)
In short: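 Antagonist mode in DRD2-HEK293 cells: after compound addition with 0.1 mM Ro20-1724, cells received quinpirole (12 nM) and NKH477 (200 nM) for 30 min at room temperature; HTRF cAMP read after 1 h detection.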

[20] = target: Beta-2 adrenergic receptor (Homo sapiens) (UniProt P07550); experiment: Adrenergic beta2 receptor (ADRB2) small molecule agonists, cell-based qHTS assay (AID 1963593);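 also: CHO cells stably overexpressing human ADRB2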
In short: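 CHO cells stably over-expressing ADRB2 were plated overnight at 37C, then dosed with compounds plus a stimulation mix containing 100uM IBMX and 25uM Ro-20-1724 for 0.5hr at room temperature. cAMP was measured by HTRF competition, 1hr.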

Sequence of 5-hydroxytryptamine receptor 2A (Homo sapiens) (P28223 whole entry, looked up): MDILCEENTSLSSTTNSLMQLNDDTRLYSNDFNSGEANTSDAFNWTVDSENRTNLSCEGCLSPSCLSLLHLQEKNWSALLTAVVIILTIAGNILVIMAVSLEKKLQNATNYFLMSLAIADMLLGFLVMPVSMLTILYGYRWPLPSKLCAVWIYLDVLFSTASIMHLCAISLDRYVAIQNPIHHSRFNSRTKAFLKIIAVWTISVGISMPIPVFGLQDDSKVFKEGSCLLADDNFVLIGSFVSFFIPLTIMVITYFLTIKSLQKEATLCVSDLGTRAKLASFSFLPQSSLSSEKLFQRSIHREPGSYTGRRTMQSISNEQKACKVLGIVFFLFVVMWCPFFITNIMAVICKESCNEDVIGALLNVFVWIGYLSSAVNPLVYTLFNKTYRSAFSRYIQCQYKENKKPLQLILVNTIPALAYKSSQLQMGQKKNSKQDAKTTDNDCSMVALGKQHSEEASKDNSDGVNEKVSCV
Sequence of D(2) dopamine receptor (Homo sapiens) (P14416 whole entry, looked up): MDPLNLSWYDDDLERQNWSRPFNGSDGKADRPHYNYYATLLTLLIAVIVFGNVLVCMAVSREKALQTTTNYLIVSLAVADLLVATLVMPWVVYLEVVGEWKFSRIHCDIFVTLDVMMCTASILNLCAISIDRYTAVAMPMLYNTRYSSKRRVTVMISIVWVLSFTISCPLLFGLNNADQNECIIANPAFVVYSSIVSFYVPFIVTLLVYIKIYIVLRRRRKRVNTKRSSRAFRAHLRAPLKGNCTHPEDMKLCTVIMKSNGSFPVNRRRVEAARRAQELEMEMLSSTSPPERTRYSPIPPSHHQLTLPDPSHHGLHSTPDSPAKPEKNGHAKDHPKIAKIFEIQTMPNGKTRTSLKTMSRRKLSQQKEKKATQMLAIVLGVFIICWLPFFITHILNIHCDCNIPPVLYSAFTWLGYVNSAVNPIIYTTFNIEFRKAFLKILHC
Sequence of KiSS-1 receptor (Homo sapiens) (Q969F8 whole entry, looked up): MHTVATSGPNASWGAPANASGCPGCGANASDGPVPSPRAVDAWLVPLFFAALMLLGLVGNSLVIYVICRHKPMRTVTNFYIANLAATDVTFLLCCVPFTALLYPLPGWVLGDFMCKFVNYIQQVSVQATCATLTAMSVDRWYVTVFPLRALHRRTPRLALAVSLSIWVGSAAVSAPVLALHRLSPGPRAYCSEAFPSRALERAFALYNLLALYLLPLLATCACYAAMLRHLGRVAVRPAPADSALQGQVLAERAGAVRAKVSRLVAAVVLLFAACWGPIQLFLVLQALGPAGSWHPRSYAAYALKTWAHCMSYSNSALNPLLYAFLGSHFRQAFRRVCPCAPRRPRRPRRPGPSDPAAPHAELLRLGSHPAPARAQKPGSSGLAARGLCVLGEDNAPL
Sequence of Beta-2 adrenergic receptor (Homo sapiens) (P07550 whole entry, looked up): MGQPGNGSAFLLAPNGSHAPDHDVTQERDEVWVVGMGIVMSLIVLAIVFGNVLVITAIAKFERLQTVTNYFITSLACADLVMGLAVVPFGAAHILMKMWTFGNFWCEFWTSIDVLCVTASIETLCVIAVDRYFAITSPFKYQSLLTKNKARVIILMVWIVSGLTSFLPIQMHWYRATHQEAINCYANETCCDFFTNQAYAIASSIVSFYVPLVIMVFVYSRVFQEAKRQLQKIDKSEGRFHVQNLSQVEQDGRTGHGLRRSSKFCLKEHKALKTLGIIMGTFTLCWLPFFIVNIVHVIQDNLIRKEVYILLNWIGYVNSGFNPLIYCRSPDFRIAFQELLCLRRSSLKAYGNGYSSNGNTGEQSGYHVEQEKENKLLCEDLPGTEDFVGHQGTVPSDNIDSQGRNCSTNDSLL
Sequence of Muscarinic acetylcholine receptor M1 (Homo sapiens) (P11229 whole entry, looked up): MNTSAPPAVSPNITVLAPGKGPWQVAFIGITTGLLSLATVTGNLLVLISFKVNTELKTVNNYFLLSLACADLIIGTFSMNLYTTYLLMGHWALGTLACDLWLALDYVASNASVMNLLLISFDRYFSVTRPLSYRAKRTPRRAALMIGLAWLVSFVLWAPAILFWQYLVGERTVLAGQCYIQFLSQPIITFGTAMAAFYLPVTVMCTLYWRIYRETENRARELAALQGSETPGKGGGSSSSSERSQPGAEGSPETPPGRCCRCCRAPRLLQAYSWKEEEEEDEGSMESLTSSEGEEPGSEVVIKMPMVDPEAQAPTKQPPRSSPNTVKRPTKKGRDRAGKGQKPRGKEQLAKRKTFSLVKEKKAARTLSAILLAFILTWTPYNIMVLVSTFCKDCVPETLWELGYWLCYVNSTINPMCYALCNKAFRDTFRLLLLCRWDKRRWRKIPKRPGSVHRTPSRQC
Sequence of Gonadotropin-releasing hormone receptor (Homo sapiens) (P30968 whole entry, looked up): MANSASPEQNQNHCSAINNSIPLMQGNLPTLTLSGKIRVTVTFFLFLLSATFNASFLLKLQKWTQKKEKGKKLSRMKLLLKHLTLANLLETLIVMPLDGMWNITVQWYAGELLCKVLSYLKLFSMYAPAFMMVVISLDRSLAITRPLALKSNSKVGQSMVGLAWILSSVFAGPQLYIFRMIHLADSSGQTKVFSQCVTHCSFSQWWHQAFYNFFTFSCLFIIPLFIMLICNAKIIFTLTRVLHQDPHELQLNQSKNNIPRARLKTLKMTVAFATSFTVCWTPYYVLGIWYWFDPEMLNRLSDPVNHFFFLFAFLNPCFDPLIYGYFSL

Compound	Potency [1]	Potency [2]	Potency [3]	Potency [4]	Potency [5]	Potency [6]	Potency [7]	Potency [8]	Potency [9]	Potency [10]	Potency [11]	Potency [12]	Potency [13]	Potency [14]	Potency [15]	Potency [16]	Potency [17]	Potency [18]	Potency [19]	Potency [20]
CCCCSP(=O)(SCCCC)SCCCC	inactive	inactive	inactive	inactive	inactive	inactive	inactive	inactive	inactive	inactive	inactive	inactive	inactive	inactive	inactive	inactive	inactive	inactive	inactive	–
c1ccc(Nc2ccc3ccccc3c2)cc1	68.2 µM (active)	12.1 µM (active) and 21.7 µM (active)	inactive	inactive	inactive	inactive	–	inactive	inactive	–	inactive	inactive	inactive	inactive	–	–	inactive	inactive	inactive	inactive
O=C(Cl)CCl	inactive	inactive	inactive	inactive	inactive	inactive	inactive	inactive	inactive	inactive	inactive	inactive	inactive	inactive	inactive	inactive	inactive	inactive	inactive	inactive
C=C(Cl)CCl	inactive	inactive	inactive	inactive	inactive	inactive	–	–	inactive	inactive	–	inactive	inactive	inactive	inactive	inactive	inactive	inactive	inactive	inactive
O=C1C(Cl)=C(Cl)C(=O)C(Cl)=C1Cl	27.2 µM (active) and 27.3 µM (active)	4.84 µM (active) and 9.69 µM (active)	inactive	inactive	inactive	inactive	40.8 µM (active)	inactive and 40.8 µM (active)	inactive	–	inactive	inactive	inactive	inactive	inactive	inactive	–	–	–	–
C=CC(=O)OCC(CC)(COC(=O)C=C)COC(=O)C=C	6.28 µM (active) and 12.2 µM (active)	2.8 µM (active) and 6.11 µM (active)	inactive	inactive	inactive	inactive	–	–	26.4 µM (active)	–	inactive	inactive	inactive	inactive	–	–	–	inactive	inactive and 48.6 µM (active)	–
ClC1C(Cl)C(Cl)C(Cl)C(Cl)C1Cl (stereo unspecified)	inactive	62.4 µM (active) and inactive	inactive	inactive	inactive	inactive	inactive	inactive	inactive	inactive	inactive	inactive and 54.9 µM (active)	inactive	inactive	inactive	–	inactive	inactive	inactive	inactive
CCN(CCO)CCO	inactive	inactive	inactive	inactive	inactive	inactive	inactive	inactive	inactive	inactive	inactive	inactive	inactive	inactive	inactive	inactive	inactive	inactive	inactive	inactive
N#CCCC#N	inactive	inactive	inactive	inactive	inactive	inactive	inactive	inactive	inactive	inactive	inactive	inactive	inactive	inactive	inactive	inactive	inactive	inactive	inactive	–
c1ccc(N=NNc2ccccc2)cc1	inactive	28.3 µM (active) and 61.1 µM (active)	inactive	inactive	inactive	inactive	inactive	inactive	inactive	inactive	–	–	inactive	inactive	inactive	inactive	inactive	–	inactive	–
CC1(C)C(C=C(Cl)Cl)C1C(=O)OC(C#N)c1cccc(Oc2ccccc2)c1 (stereo unspecified)	inactive	inactive	inactive	inactive	inactive	inactive	–	inactive	inactive	inactive	inactive	inactive	inactive	inactive	–	inactive	inactive	inactive	inactive	inactive
COP(=S)(OC)Oc1ccc(S(=O)(=O)N(C)C)cc1	inactive	inactive	inactive	inactive	inactive	1.29 µM (active)	inactive	inactive	inactive	inactive	inactive	inactive	–	inactive	inactive	inactive	inactive	inactive	inactive	inactive
C1=Cc2cccc3cccc1c23	inactive	23.9 µM (active) and inactive	inactive	inactive	inactive	inactive	inactive	–	inactive	inactive	inactive	–	inactive	–	inactive	inactive	inactive	inactive	inactive	inactive
CSc1nnc(C(C)(C)C)c(=O)n1N	inactive	inactive	inactive	inactive	inactive	inactive	inactive	inactive	inactive	inactive	inactive	inactive	inactive	inactive	inactive	inactive	inactive	inactive	inactive	inactive
O=C(CCl)CCl	50.3 µM (active) and 54.5 µM (active)	28.3 µM (active) and 27.3 µM (active)	inactive	inactive	inactive	inactive	inactive	inactive	inactive	inactive	inactive	inactive	inactive	inactive	inactive	inactive	inactive	–	inactive	–

Reference: PubChem BioAssay (Tox21)
